Assay results published in PubChem BioAssay AID1159580 (chemical genetic matrix, 2015).
About 2,000 (36%) of roughly 5,500 compounds were called active. Not shown: some 18% with an inconclusive outcome. No stated cut-off is given here; in the data, active means normalized growth mostly below about 0.91 (no sharp cut-off); inconclusive means no clear call, values can overlap the other calls; inactive means mostly above about 0.92. The list shows a part of the results.

Assay: chemical genetic growth profiling, strain panel (AID 1159580);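 further: tested at 20 µM; growth read once vehicle control cultures reached saturation at 30 °C; 1 = growth at the plate median or of vehicle wells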
Conditions: growth OD
[1] = S. cerevisiae deletion strains, locus YDL101C, strain DUN1, stronger effect = lower value
[2] = S. cerevisiae deletion strains, locus YHR030C, strain SLT2, stronger effect = lower value
[3] = S. cerevisiae deletion strains, locus YAR019C, strain CDC15, stronger effect = lower value
[4] = S. cerevisiae deletion strains, locus YBL105C, strain PKC1, stronger effect = lower value
[5] = S. cerevisiae deletion strains, locus YBR135W, strain CKS1, stronger effect = lower value
[6] = S. cerevisiae deletion strains, locus YBR136W, strain MEC1, stronger effect = lower value
[7] = S. cerevisiae deletion strains, locus YBR160W, strain CDC28, stronger effect = lower value
[8] = S. cerevisiae deletion strains, locus YDL017W, strain CDC7, stronger effect = lower value
[9] = S. cerevisiae deletion strains, locus YDL028C, strain MPS1, stronger effect = lower value
[10] = S. cerevisiae deletion strains, locus YDL108W, strain KIN28, stronger effect = lower value
[11] = S. cerevisiae deletion strains, locus YDL132W, strain cdc53, stronger effect = lower value
[12] = S. cerevisiae deletion strains, locus YDL214C, strain PRR2, stronger effect = lower value
[13] = S. cerevisiae deletion strains, locus YDR052C, strain DBF4, stronger effect = lower value
[14] = S. cerevisiae deletion strains, locus YDR054C, strain cdc34, stronger effect = lower value
[15] = S. cerevisiae deletion strains, locus YDR226W, strain ADK1, stronger effect = lower value
[16] = S. cerevisiae deletion strains, locus YDR477W, strain SNF1, stronger effect = lower value
[17] = S. cerevisiae deletion strains, locus YER123W, strain YCK3, stronger effect = lower value
[18] = S. cerevisiae deletion strains, locus YER133W, strain GLC7, stronger effect = lower value
[19] = S. cerevisiae deletion strains, locus YFL009W, strain cdc4, stronger effect = lower value
[20] = S. cerevisiae deletion strains, locus YFL029C, strain CAK1, stronger effect = lower value
[21] = S. cerevisiae deletion strains, locus YFR003C, strain YPI1, stronger effect = lower value
[22] = S. cerevisiae deletion strains, locus YFR019W, strain FAB1, stronger effect = lower value
[23] = S. cerevisiae deletion strains, locus YFR028C, strain CDC14, stronger effect = lower value
[24] = S. cerevisiae deletion strains, locus YGR040W, strain KSS1, stronger effect = lower value
[25] = S. cerevisiae deletion strains, locus YGR052W, strain FMP48, stronger effect = lower value
[26] = S. cerevisiae deletion strains, locus YGR092W, strain DBF2, stronger effect = lower value
[27] = S. cerevisiae deletion strains, locus YHR079C, strain IRE1, stronger effect = lower value
[28] = S. cerevisiae deletion strains, locus YHR082C, strain KSP1, stronger effect = lower value
[29] = S. cerevisiae deletion strains, locus YHR205W, strain SCH9, stronger effect = lower value
[30] = S. cerevisiae deletion strains, locus YIL147C, strain SLN1, stronger effect = lower value
[31] = S. cerevisiae deletion strains, locus YJL095W, strain BCK1, stronger effect = lower value
[32] = S. cerevisiae deletion strains, locus YJL128C, strain PBS2, stronger effect = lower value
[33] = S. cerevisiae deletion strains, locus YJL157C, strain FAR1, stronger effect = lower value
[34] = S. cerevisiae deletion strains, locus YJR016C, strain ILV3, stronger effect = lower value
[35] = S. cerevisiae deletion strains, locus YJR066W, strain TOR1 (second series), stronger effect = lower value
[36] = S. cerevisiae deletion strains, locus YJR066W, strain TOR1, stronger effect = lower value
[37] = S. cerevisiae deletion strains, locus YKL048C, strain ELM1, stronger effect = lower value
[38] = S. cerevisiae deletion strains, locus YKL067W, strain YNK1, stronger effect = lower value
[39] = S. cerevisiae deletion strains, locus YKL101W, strain HSL1, stronger effect = lower value
[40] = S. cerevisiae deletion strains, locus YKL193C, strain SDS22, stronger effect = lower value
[41] = S. cerevisiae deletion strains, locus YKL203C, strain TOR2, stronger effect = lower value
[42] = S. cerevisiae deletion strains, locus YLR113W, strain HOG1, stronger effect = lower value
[43] = S. cerevisiae deletion strains, locus YLR133W, strain CKI1, stronger effect = lower value
[44] = S. cerevisiae deletion strains, locus YLR403W, strain SFP1, stronger effect = lower value
[45] = S. cerevisiae deletion strains, locus YML070W, strain DAK1, stronger effect = lower value
[46] = S. cerevisiae deletion strains, locus YMR001C, strain CDC5, stronger effect = lower value
[47] = S. cerevisiae deletion strains, locus YMR205C, strain PFK2 (second series), stronger effect = lower value
[48] = S. cerevisiae deletion strains, locus YMR277W, strain FCP1, stronger effect = lower value
[49] = S. cerevisiae deletion strains, locus YNL006W, strain LST8, stronger effect = lower value
[50] = S. cerevisiae deletion strains, locus YNL020C, strain ARK1, stronger effect = lower value
[51] = S. cerevisiae deletion strains, locus YNL161W, strain CBK1, stronger effect = lower value
[52] = S. cerevisiae deletion strains, locus YNL183C, strain NPR1, stronger effect = lower value
[53] = S. cerevisiae deletion strains, locus YNL207W, strain RIO2, stronger effect = lower value
[54] = S. cerevisiae deletion strains, locus YNL222W, strain SSU72, stronger effect = lower value
[55] = S. cerevisiae deletion strains, locus YNL307C, strain MCK1 (second series), stronger effect = lower value
[56] = S. cerevisiae deletion strains, locus YOL078W, strain AVO1, stronger effect = lower value
[57] = S. cerevisiae deletion strains, locus YOL136C, strain PFK27, stronger effect = lower value
[58] = S. cerevisiae deletion strains, locus YOR061W, strain CKA2, stronger effect = lower value
[59] = S. cerevisiae deletion strains, locus YOR119C, strain RIO1, stronger effect = lower value
[60] = S. cerevisiae deletion strains, locus YOR231W, strain MKK1, stronger effect = lower value
[61] = S. cerevisiae deletion strains, locus YOR329C, strain SCD5, stronger effect = lower value
[62] = S. cerevisiae deletion strains, locus YPL031C, strain PHO85, stronger effect = lower value
[63] = S. cerevisiae deletion strains, locus YPL153C, strain RAD53, stronger effect = lower value
[64] = S. cerevisiae deletion strains, locus YPL204W, strain HRR25, stronger effect = lower value
[65] = S. cerevisiae deletion strains, locus YPL209C, strain IPL1, stronger effect = lower value
[66] = S. cerevisiae deletion strains, locus YPL256C, strain CLN2, stronger effect = lower value
[67] = S. cerevisiae deletion strains, locus YPR025C, strain CCL1, stronger effect = lower value
[68] = S. cerevisiae deletion strains, locus YPR106W, strain ISR1, stronger effect = lower value
[69] = S. cerevisiae deletion strains, locus YPR111W, strain DBF20, stronger effect = lower value
[70] = S. cerevisiae deletion strains, strain NNK1, stronger effect = lower value
[71] = S. cerevisiae deletion strains, strain TSCII, stronger effect = lower value

Measured: normalized growth

O=C1/C(=C/c2ccc(Cl)cc2)COc2ccc(F)cc21
inactive: S. cerevisiae deletion strains, locus YAL013W, strain DEP1, stronger effect = lower value 0.956 | S. cerevisiae deletion strains, locus YBR229C, strain ROT2, stronger effect = lower value 0.978 | [1] 1.01 | S. cerevisiae deletion strains, locus YDR150W, strain NUM1, stronger effect = lower value 1.01 | S. cerevisiae deletion strains, locus YEL061C, strain CIN8, stronger effect = lower value 0.934 | S. cerevisiae deletion strains, locus YGR078C, strain PAC10, stronger effect = lower value 0.972 | S. cerevisiae deletion strains, locus YGR229C, strain SMI1, stronger effect = lower value 0.951 | S. cerevisiae deletion strains, locus YHR087W, strain rtc3, stronger effect = lower value 0.96 | S. cerevisiae deletion strains, locus YJR043C, strain POL32, stronger effect = lower value 0.977 | S. cerevisiae deletion strains, locus YJR075W, strain HOC1, stronger effect = lower value 0.98 | S. cerevisiae deletion strains, locus YLR058C, strain SHM2 (second series), stronger effect = lower value 0.959 | S. cerevisiae deletion strains, locus YML094W, strain GIM5, stronger effect = lower value 0.941 | S. cerevisiae deletion strains, locus YMR219W, strain ESC1, stronger effect = lower value 0.963 | S. cerevisiae deletion strains, locus YMR263W, strain SAP30, stronger effect = lower value 0.942 | S. cerevisiae deletion strains, locus YNL153C, strain GIM3, stronger effect = lower value 0.986 | S. cerevisiae deletion strains, locus YNL322C, strain KRE1, stronger effect = lower value 0.959 | S. cerevisiae deletion strains, locus YPL055C, strain LGE1, stronger effect = lower value 0.963 | S. cerevisiae strains, strain wild type, stronger effect = lower value 0.967
active: [2] 0.305 | S. cerevisiae deletion strains, locus YLR039C, strain RIC1, stronger effect = lower value 0.472 | S. cerevisiae deletion strains, locus YLR085C, strain ARP6, stronger effect = lower value 0.431 | S. cerevisiae deletion strains, locus YLR262C, strain YPT6, stronger effect = lower value 0.528 | S. cerevisiae deletion strains, locus YNL298W, strain CLA4 (second series), stronger effect = lower value 0.83 | S. cerevisiae deletion strains, locus YNR030W, strain Alg12, stronger effect = lower value 0.829 | S. cerevisiae deletion strains, locus YPL241C, strain CIN2, stronger effect = lower value 0.704 | S. cerevisiae deletion strains, locus YPR135W, strain CTF4, stronger effect = lower value 0.405

O=C1/C(=C/c2cccs2)COc2ccccc21
active: [4] 0.899 | [1] 0.908 | [2] 0.778 | [30] 0.891 | [35] 0.603 | [42] 0.667 | [61] 0.9 | [65] 0.894 | [66] 0.802
inactive: [3] 0.903 | [5] 0.913 | [6] 0.899 | [7] 0.908 | [8] 0.911 | [9] 0.9 | [10] 0.901 | [11] 0.902 | [12] 0.793 | [13] 0.93 | [14] 0.88 | [15] 0.901 | [16] 0.779 | [17] 0.73 | [18] 0.765 | [19] 0.901 | [20] 0.897 | [21] 0.906 | [22] 0.884 | [23] 0.901 | [24] 0.766 | [25] 0.767 | [26] 0.684 | [27] 0.871 | [28] 0.735 | [29] 0.783 | [31] 0.832 | [32] 0.873 | [33] 0.789 | [34] 0.9 | [36] 0.762 | [37] 0.873 | [38] 0.831 | [39] 0.829 | [40] 0.901 | [41] 0.853 | [43] 0.86 | [44] 0.796 | [45] 0.802 | [46] 0.895 | [47] 0.831 | [48] 0.909 | [49] 0.916 | [50] 0.839 | [51] 0.906 | [52] 0.763 | [53] 0.9 | [54] 0.91 | [55] 0.803 | [56] 0.906 | [57] 0.816 | [58] 0.813 | [59] 0.833 | [60] 0.82 | [62] 0.756 | [63] 0.777 | [64] 0.786 | [67] 0.911 | [68] 0.901 | [69] 0.907 | [70] 0.906 | [71] 0.895

O=C1/C(=C/c2ccc(C(F)(F)F)cc2)COc2ccccc21
inactive: [3] 0.937 | [4] 0.924 | [5] 0.92 | [6] 0.924 | [7] 0.926 | [8] 0.926 | [9] 0.925 | [1] 0.946 | [10] 0.923 | [11] 0.934 | [12] 0.936 | [13] 0.931 | [14] 0.931 | [15] 0.925 | [16] 0.914 | [17] 0.886 | [18] 0.913 | [19] 0.926 | [20] 0.927 | [21] 0.93 | [22] 0.953 | [23] 0.961 | [24] 0.894 | [25] 0.953 | [26] 0.719 | [27] 0.888 | [28] 0.85 | [29] 0.784 | [30] 0.917 | [31] 0.901 | [32] 0.896 | [33] 0.92 | [34] 0.929 | [35] 0.976 | [36] 0.817 | [37] 0.897 | [38] 0.938 | [39] 0.906 | [40] 0.93 | [41] 0.921 | [43] 0.916 | [44] 0.846 | [45] 0.922 | [46] 0.918 | [47] 0.889 | [48] 0.933 | [49] 0.948 | [50] 0.881 | [51] 0.936 | [52] 0.88 | [53] 0.925 | [54] 0.938 | [55] 0.861 | [56] 0.931 | [57] 0.913 | [58] 0.879 | [59] 0.868 | [60] 0.916 | [61] 0.931 | [62] 0.897 | [63] 0.93 | [64] 0.921 | [65] 0.932 | [67] 0.925 | [68] 0.959 | [69] 0.946 | [70] 0.91 | [71] 0.932
active: [2] 0.824 | [42] 0.823 | [66] 0.852
